Results as given in PubChem BioAssay.
Results filed as inconclusive are left out. The source made the active and inactive calls.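 The calls were made as follows, unless noted: active = viability at or under a set limit in both replicates, limit being median viability minus 3 SD (cut at about 48% in these data, passing the limit was not always enough); inconclusive = at or under the limit in just one replicate; inactive = at or above the limit in both replicates.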

Key:
[1] = Her2 expression decrease, cell viability multiplex – SKBR3 breast tumor cells, AlphaScreen, ATP viability, primary screen (AID 461;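 active = Her2 level under about 52% in both replicate screens, with viability over 70% of control, limit read from the data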;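 as to Her2 level: lower value means less Her2 protein in the cells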;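 as to viability: percent of carrier control wells set as 100% viability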); details: SKBR3 Her2 protein level, 18-24 h, measured here: SKBR3 viability, ATP luminescence, at 10 µM
[2] = molecular target: Receptor tyrosine-protein kinase erbB-2 (Homo sapiens) (UniProt P04626); assay: as above; details: 18-24 h, at 10 µM, stronger effect = lower value
[3] = reduced viability of SK-BR-3 breast cancer cells – cell-based, 24 h, human, pilot screen (AID 572;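 active = viability at or below 10% of carrier control in both of two separate runs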;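 also: compound exposure lasted between 18 and 24 h rather than exactly 24 h; 100% = carrier-treated control wells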); details: SK-BR-3 viability, CellTiter-Glo luminescence, at 10 µM, stronger effect = lower value
[4] = HUVEC growth inhibition – cell-based, human, primary screen (AID 575;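 active = viability at or below 30% in both replicate assays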;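 also: 100% = median of untreated cell wells with 0.1% DMSO on each plate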); details: HUVEC proliferation, CellTiter-Glo luminescence, 72 h; at 10 µM; stronger effect = lower value
[5] = H69AR cell proliferation blockers – human, duplicate replicates, primary screen (AID 580); details: H69AR lung tumor cells viability, ATP luminescence, 72 h; at 10 µM; stronger effect = lower value;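 also: 100% = mean luminescence of untreated wells and 0% = no signal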
[6] = MRP1 drug-resistance reversers in H69AR cells – cell-based, doxorubicin co-treatment, pilot screen (AID 601;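 active = viability loss from added drug above about 55%, and viability with drug at most 40%, in both replicates, limit read from the data, passing the limit was not always enough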); details: CellTiter-Glo, 72 h, at 10 µM; for differential viability (reversal): stronger effect = higher value
[7] = yeast transport mutant growth inhibition pilot in 384-well plates, post-Golgi transport modulator project (AID 636; in the data active = inhibition above about 31%); details: absorbance 615 nm, about 18 h, stronger effect = higher value
[8] = growth suppression of yeast trafficking mutant, preliminary HTS, modulators of trafficking downstream of Golgi apparatus project, 1536-format plate, OD 615 nm (AID 637; in the data active = inhibition above about 30%); details: yeast transport mutant growth, absorbance 615 nm, 18 h; stronger effect = higher value
[9] = S. cerevisiae growth inhibition in permissive medium (OD615), pilot counter-assay for S. cerevisiae lifespan shortening project, permissive growth control (AID 705;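 active = growth inhibition above 25% in both replicates, a cutoff set 3 SD above the mean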); details: OD615, 24 h, at 10 µM, stronger effect = higher value
[10] = S. cerevisiae growth inhibition in restrictive medium, OD615, pilot screen, restrictive growth control, yeast lifespan reduction project (AID 706;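 active = growth inhibition above a set limit, 3 SD over mean compound inhibition, in both replicates, cut at about 43% in these data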;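 also: modified DeaD lifespan yeast strain shifted to restrictive glucose medium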); details: OD615, 48 h, at 10 µM, stronger effect = higher value
[11] = doxorubicin toxicity protection in MRP-1 cells – H69AR cells, CellTiter-Glo, duplicate, MRP-1 activator project, pilot screen (AID 807;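 active = viability increase at or above a cutoff of the median across tested compounds plus 3 SD, cut at about 8.5% in these data, passing the limit was not always enough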;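 also: compound pretreatment 18-22 h then 72 h combined with doxorubicin; 0% = doxorubicin alone and 100% = vehicle without doxorubicin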); details: H69AR viability with doxorubicin, CellTiter-Glo luminescence; at 10 µM; stronger effect = higher value
[12] = viability of HCT116 without oncogenic beta-catenin – human colon tumor cells, pilot screen (AID 823;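 active = cell viability at or below a set limit in both duplicate runs, the limit being the all-compound median minus 4 SD, cut at about 23% in these data, passing the limit was not always enough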;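 also: 0% = wells killed by 20 µM Hyamine and 100% = untreated DMSO cell wells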); details: HCT116 beta-catenin knockout viability, CellTiter-Glo, 60 h; at 10 µM; stronger effect = lower value
[13] = viability of PTEN-null HCT116 cells – cell-based, HCT116 clonal line, CellTiter-Glo, pilot screen (AID 824;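 active = viability at or below 27.92% in each of two runs, the all-compound median minus 4 SD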;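 also: 0% = 20 µM Hyamine control and 100% = vehicle cell control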); details: HCT116 PTEN-deleted viability, 60 h, at 10 µM, stronger effect = lower value
[14] = RAM pathway blockade in budding yeast – dse1pr::URA3 reporter, 5-FOA selection, pilot screen (AID 869;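 active = inhibition over a set limit, the all-compound mean plus 3 SD, in both replicate runs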;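 also: 0% = DMSO wells with no growth and 100% = 10 µM 1-NA-PP1 with full growth; RAM network block rescues cells from 5-FOA so hits raise OD615 growth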); details: S. cerevisiae dse1pr::URA3 5-FOA growth, OD615, 2 d; at 10 µM; stronger effect = higher value; strain carries analog-sensitive mutant Cbk1 kinase
[15] = RAM signaling pathway blockade in yeast – S. cerevisiae, Pdr1DBD-CYC8 efflux-inhibited sensitized strain, primary screen (AID 1298;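 active = RAM network inhibition above 8.4% in each of two replicates, 3 SD over the compound average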;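 also: 0% = DMSO untreated cells without growth and 100% = 10 µM 1-NA-PP1 full growth; higher means more yeast growth rescued from 5-FOA killing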); details: S. cerevisiae cbk1-as DSE1-URA3 strain, 5-FOA growth OD615, 2 d; at 50 µM; stronger effect = higher value
[16] = H69AR cells + 2 uM doxorubicin, measured here: viability with 2 uM doxorubicin, stronger effect = lower value
[17] = H69AR cells, compound alone cytotoxicity

Sequence of Receptor tyrosine-protein kinase erbB-2 (Homo sapiens) (P04626 whole entry, looked up): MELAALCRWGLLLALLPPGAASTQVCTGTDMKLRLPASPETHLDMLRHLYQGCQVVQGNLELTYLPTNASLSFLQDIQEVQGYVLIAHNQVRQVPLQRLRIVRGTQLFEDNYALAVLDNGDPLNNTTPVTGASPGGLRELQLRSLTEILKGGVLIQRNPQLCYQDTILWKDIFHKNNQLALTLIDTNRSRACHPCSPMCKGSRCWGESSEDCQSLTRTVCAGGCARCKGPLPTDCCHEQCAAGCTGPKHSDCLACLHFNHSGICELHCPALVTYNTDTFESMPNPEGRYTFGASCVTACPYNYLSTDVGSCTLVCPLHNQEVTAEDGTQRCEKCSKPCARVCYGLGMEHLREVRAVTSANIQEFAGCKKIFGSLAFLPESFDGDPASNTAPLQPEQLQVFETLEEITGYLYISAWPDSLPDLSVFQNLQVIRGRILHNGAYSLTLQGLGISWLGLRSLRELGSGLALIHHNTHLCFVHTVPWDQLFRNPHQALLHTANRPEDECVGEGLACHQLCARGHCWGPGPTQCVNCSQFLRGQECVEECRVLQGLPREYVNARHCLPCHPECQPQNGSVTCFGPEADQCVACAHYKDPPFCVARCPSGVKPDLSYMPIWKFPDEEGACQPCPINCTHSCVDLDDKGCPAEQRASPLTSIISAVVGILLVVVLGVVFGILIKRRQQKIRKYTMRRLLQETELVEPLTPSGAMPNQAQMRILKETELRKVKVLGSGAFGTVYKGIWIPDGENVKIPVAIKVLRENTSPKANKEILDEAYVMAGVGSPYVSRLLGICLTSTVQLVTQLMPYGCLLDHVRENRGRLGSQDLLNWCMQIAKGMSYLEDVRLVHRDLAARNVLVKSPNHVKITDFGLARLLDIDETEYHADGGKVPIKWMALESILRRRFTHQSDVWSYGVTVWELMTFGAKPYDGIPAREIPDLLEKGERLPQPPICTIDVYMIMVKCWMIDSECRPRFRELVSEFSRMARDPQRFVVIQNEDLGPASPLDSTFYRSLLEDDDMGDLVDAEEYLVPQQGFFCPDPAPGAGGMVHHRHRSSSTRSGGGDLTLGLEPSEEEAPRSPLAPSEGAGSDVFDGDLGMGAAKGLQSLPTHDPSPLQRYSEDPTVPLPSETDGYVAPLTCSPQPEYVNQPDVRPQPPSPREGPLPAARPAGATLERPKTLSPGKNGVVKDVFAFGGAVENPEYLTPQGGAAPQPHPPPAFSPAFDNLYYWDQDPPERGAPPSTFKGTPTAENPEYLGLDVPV

CCC(C)C(NC(=O)C1CCC(C)CC1)C(=O)NCc1cccnc1 (stereo unspecified)
96.3%: viability [6, 16]
102%: viability [6, 17]
99%: viability [1]
inactive: Her2 level [2] 87.5% | viability [3] 99% | viability [4] 82.4% | viability [5] 102% | differential viability (reversal) ([6]; H69AR cells + 2 uM doxorubicin) 5.36% | inhibition [7] -6.89% | inhibition [8] 3.17% | growth inhibition [9] -12.5% | growth inhibition [10] -2.67% | viability increase [11] -0.91% | viability [12] 86.4% | viability [13] 87.7% | inhibition [14] 0.265% | RAM network inhibition [15] 4.7%

C=CCSc1nc(N)c2c(C)c(C)sc2n1
98.5%: viability [1]
83.5%: viability [6, 16]
88%: viability [6, 17]
inactive: Her2 level [2] 70.5% | viability [3] 98.5% | viability [4] 86.5% | viability [5] 88% | differential viability (reversal) ([6]; H69AR cells + 2 uM doxorubicin) 4.54% | inhibition [7] -0.52% | inhibition [8] -8.33% | growth inhibition [9] -10.6% | growth inhibition [10] -14% | viability increase [11] -3.58% | viability [12] 95.3% | viability [13] 92.4% | inhibition [14] 0.34% | RAM network inhibition [15] 8.79%

CC1CCN(S(=O)(=O)c2cccc(C(=O)Nc3ccccn3)c2)CC1
inactive: Her2 level [2] 104% | viability [3] 86% | viability [4] 86.7% | viability [5] 94.3% | differential viability (reversal) ([6]; H69AR cells + 2 uM doxorubicin) -2.55% | inhibition [7] 4.1% | inhibition [8] 1.83% | growth inhibition [9] 8.12% | growth inhibition [10] 3.79% | viability increase [11] -1.96% | viability [12] 93.9% | viability [13] 97.7% | inhibition [14] -0.08% | RAM network inhibition [15] 4.54%
86%: viability [1]
96.8%: viability [6, 16]
94.3%: viability [6, 17]

CCCC(=O)N1CC(=O)Nc2ccc(C)cc2C1c1ccc(F)cc1 (stereo unspecified)
97.4%: viability [6, 17]
77.1%: viability [6, 16]
inactive: Her2 level [2] 101% | viability [3] 86% | viability [4] 79.9% | viability [5] 97.4% | differential viability (reversal) ([6]; H69AR cells + 2 uM doxorubicin) 20.3% | inhibition [7] -2% | inhibition [8] 0.16% | growth inhibition [9] -8.09% | growth inhibition [10] -8.8% | viability increase [11] -3.73% | viability [12] 82.2% | viability [13] 84.2% | inhibition [14] 1.42% | RAM network inhibition [15] 2.82%
86%: viability [1]

CCc1ccc(N2CC34C=CC(O3)C(C(=O)OC)C4C2=O)cc1 (stereo unspecified)
102%: viability [1]
94.2%: viability [6, 17]
inactive: Her2 level [2] 104% | viability [3] 102% | viability [4] 96.7% | viability [5] 94.2% | differential viability (reversal) ([6]; H69AR cells + 2 uM doxorubicin) 12% | inhibition [7] -2.8% | inhibition [8] -1.17% | growth inhibition [9] -6.25% | growth inhibition [10] 3.24% | viability increase [11] 0.55% | viability [12] 102% | viability [13] 99.7% | inhibition [14] 0.255% | RAM network inhibition [15] 0.11%
82.2%: viability [6, 16]

N#Cc1nc(COc2ccccc2Cl)oc1N1CCCCCC1
96.9%: viability [6, 16]
93.1%: viability [6, 17]
inactive: Her2 level [2] 104% | viability [3] 96.5% | viability [4] 79.6% | viability [5] 93.1% | differential viability (reversal) ([6]; H69AR cells + 2 uM doxorubicin) -3.75% | inhibition [7] -3.6% | inhibition [8] -3.17% | growth inhibition [9] 7.94% | growth inhibition [10] 6.52% | viability increase [11] 2.96% | viability [12] 98.7% | viability [13] 87.5% | inhibition [14] 2.3% | RAM network inhibition [15] 5.67%
96.5%: viability [1]

Cc1nc2ccccc2c2oc(C(=O)N3CCN(C(=O)c4ccco4)CC3)cc12
79%: viability [1]
inactive: Her2 level [2] 95.5% | viability [3] 79% | viability [4] 87.4% | viability [5] 83.1% | differential viability (reversal) ([6]; H69AR cells + 2 uM doxorubicin) -0.275% | inhibition [7] -2.69% | inhibition [8] 1.67% | growth inhibition [9] -6.06% | growth inhibition [10] 2.71% | viability increase [11] -5.18% | viability [12] 101% | viability [13] 107% | inhibition [14] 0.195% | RAM network inhibition [15] 2.11%
83.4%: viability [6, 16]
83.1%: viability [6, 17]

C=CCOC(=O)COc1ccc2c(C)c(C)c(=O)oc2c1C
125%: viability [6, 17]
106%: viability [1] | viability [6, 16]
inactive: Her2 level [2] 92.5% | viability [3] 106% | viability [4] 97.9% | viability [5] 125% | differential viability (reversal) ([6]; H69AR cells + 2 uM doxorubicin) 19.5% | inhibition [7] -0.81% | inhibition [8] -3.49% | growth inhibition [9] -18.3% | growth inhibition [10] -15.6% | viability increase [11] 2.23% | viability [12] 101% | viability [13] 95.9% | inhibition [14] 1% | RAM network inhibition [15] 2.98%

COc1cccc(C2CC(c3ccc(C)cc3)n3nc(N)nc3N2)c1 (stereo unspecified)
inactive: Her2 level [2] 112% | viability [3] 104% | viability [4] 95.3% | viability [5] 98.2% | differential viability (reversal) ([6]; H69AR cells + 2 uM doxorubicin) -7.23% | inhibition [7] -4.1% | inhibition [8] 3.5% | growth inhibition [9] 0.34% | growth inhibition [10] 9.55% | viability increase [11] -1.45% | viability [12] 103% | viability [13] 98.6% | inhibition [14] -0.18% | RAM network inhibition [15] 7.85%
98.2%: viability [6, 17]
104%: viability [1]
105%: viability [6, 16]

CCCCCn1c(CCNC(=O)CCC)nc2ccccc21
87.4%: viability [6, 17]
82.4%: viability [6, 16]
inactive: Her2 level [2] 102% | viability [3] 96.5% | viability [4] 79.6% | viability [5] 87.4% | differential viability (reversal) ([6]; H69AR cells + 2 uM doxorubicin) 5.08% | inhibition [7] -4.67% | inhibition [8] 1.17% | growth inhibition [9] -0.135% | growth inhibition [10] -11.5% | viability increase [11] -1.41% | viability [12] 94% | viability [13] 87.2% | inhibition [14] 1.89% | RAM network inhibition [15] 2.6%
96.5%: viability [1]

CCCCc1cc2c(c(NC(C)=O)n1)c(=O)oc1ccccc12
77.9%: viability [6, 17]
86.2%: viability [6, 16]
inactive: Her2 level [2] 99% | viability [3] 112% | viability [4] 80.6% | viability [5] 77.9% | differential viability (reversal) ([6]; H69AR cells + 2 uM doxorubicin) -8.33% | inhibition [7] -3.47% | inhibition [8] -4% | growth inhibition [9] -9.7% | growth inhibition [10] -4.55% | viability increase [11] -4.33% | viability [12] 94.8% | viability [13] 87.8% | inhibition [14] 1.68% | RAM network inhibition [15] 3.84%
112%: viability [1]

O=C(Cn1nc(Cc2cccnc2)c2ccccc2c1=O)NCC1CCCO1 (stereo unspecified)
95.4%: viability [6, 16]
92.2%: viability [6, 17]
122%: viability [1]
inactive: Her2 level [2] 111% | viability [3] 122% | viability [4] 99.2% | viability [5] 92.2% | differential viability (reversal) ([6]; H69AR cells + 2 uM doxorubicin) -3.21% | inhibition [7] -3.33% | inhibition [8] 3.5% | growth inhibition [9] -1.69% | growth inhibition [10] 6.33% | viability increase [11] -1.12% | viability [12] 105% | viability [13] 99.1% | inhibition [14] 1.01% | RAM network inhibition [15] 5.65%

CCc1ccc(C2CC(c3cccc(OC)c3)n3nc(N)nc3N2)cc1 (stereo unspecified)
inactive: Her2 level [2] 92% | viability [3] 90% | viability [4] 113% | viability [5] 105% | differential viability (reversal) ([6]; H69AR cells + 2 uM doxorubicin) 7.42% | inhibition [7] 2.31% | inhibition [8] 4.83% | growth inhibition [9] -0.21% | growth inhibition [10] 12% | viability increase [11] 2.74% | viability [12] 93.3% | viability [13] 81.1% | inhibition [14] 1.21% | RAM network inhibition [15] 4.95%
90%: viability [1]
105%: viability [6, 17]
97.5%: viability [6, 16]
